Assay results from PubChem BioAssay (NCI).
The panel holds about 79,000 compounds, 15% with a hit somewhere; the sample as a whole holds those more often. Unmarked numbers belong to inactive results. Activity calls are given as the source filed them. Rule as the data show it: active = growth inhibition above about 70%; inactive = the rest.

Test: NCI Yeast Anticancer Drug Screen. Data for the sgs1 strain (AID 173);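 also: 0% = growth of vehicle-only control cultures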
Details: S. cerevisiae sgs1 mutant, at 11.0 µM, hits give high values
How it was run: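 Read-out: yeast growth inhibition relative to vehicle controls, following compound exposure of a strain with a defined DNA repair/cell cycle alteration.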
`CCN(CC)CC[n+]1ccc2c(C)c3[nH]c4ccc(O)cc4c3c(C)c2c1` gave a growth inhibition of 6%. Compound `O=[n+]1c2ccc(Cl)cc2n([O-])c2ccc(Cl)cc21` has a growth inhibition of 4%. `CCOP(=O)(OCC)C(Cc1ccccc1)N=C(c1ccccc1)c1ccccc1` (centres undefined) showed a growth inhibition of 15%. For `CC[C@@]1(O)C(=O)OCc2c1cc1n(c2=O)Cc2cc3c(N)cccc3nc2-1`, the growth inhibition was 5%. For `COC1C=COC2(C)Oc3c(C)c(O)c4c(c3C2=O)/C(=N/C2CCC(O)OC2C)C=C(NC(=O)/C(C)=C\C(=O)C2CC2C(O)C(C)C(O)C(C)C(OC(C)=O)C1C)C4=O` (centres undefined), the growth inhibition was 3%. Work on `COc1cc2c(c(OC)c1OC)-c1c(cc3c(c1OC)OCO3)CC(C)C(C)(O)C2OC(=O)c1ccccc1` (centres undefined) yielded a growth inhibition of 9%. With `O=c1ssc2ncccc12` the growth inhibition was 72% (active). Work on `O=C1C2C(C(=O)N1c1ccc(OCc3ccccc3)cc1)C1c3ccccc3C2C2CCCCN21` (centres undefined) yielded a growth inhibition of -2%. In the case of `COc1ccc(-c2cn(-c3ccc(I)cc3)c3ncnc(N)c23)cc1`, the growth inhibition was -3%. For `CCOC(=O)C(NC(=O)c1ccccc1)(N1CCN(c2cc3c(cc2F)c(=O)c(C(=O)O)cn3C2CC2)CC1)C(F)(F)F` (centres undefined), the growth inhibition was 3%. For `C/C(=N\O)C1CC2C=C(C#N)C1N(Cc1ccccc1)C2` (centres undefined), the growth inhibition was 4%. For `CC/C(=C(\c1ccccc1)c1ccc(OCCN(C)C)cc1)c1ccccc1`, the growth inhibition was 84% (active). `COc1ccccc1N=NC(C(=O)c1ccccc1)C(=O)c1ccccc1` showed a growth inhibition of -4%. Work on `CC(O)C(O)C(O)C(/C=N\Nc1ccccc1)=N/Nc1ccccc1` (centres undefined) yielded a growth inhibition of 11%.
